# Bioassay records (PubChem BioAssay)
# Many of the other results were omitted from the sample, so hits are more common in it than they were.
# mHTT CaM bind: inhibitors of human mutant huntingtin-calmodulin interaction | P42858 | AlphaScreen His-mHTT/GST-CaM binding, luminescence | inhibition, % at 15 µM | 190,000 compounds, 3.6% hits | AID 1671202;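 note: 0% = both proteins with DMSO and 100% = one protein alone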
# Pf apPOL block: Pf-apPOL DNA polymerase inhibition. Recombinant Pf-apPOL, molecular beacon fluorescence, 1.5 h. inhibition, % at 10 µM. 210,000 compounds, 0.25% hits. AID 1794808
# Starred values were filed as active, the others as inactive; . = no result given. Cut-off read from the data, not from the text of the source: active = inhibition above about 50%; inactive = the rest.
SMILES,mHTT CaM bind,Pf apPOL block
CCC(=O)NC(=Nc1nc(C)c2cc(C)c(C)cc2n1)NC(=O)CC,2,52*
CC(C)NC(=O)Cn1cccc1-c1nc(-c2ccccc2)cs1,-3,-1
Cc1cccc(C2=NN(c3ccc(Br)cc3)[C@@H](C(=O)N3CCOC3=O)[C@@H]2C)c1,3,9
COc1ccc(C)cc1NC(=O)C1C2C=CC(C2)C1C(=O)O (configuration not stated),1,-4
COc1cccc(N2CCN(C(=O)c3cn4cccc(C)c4n3)CC2)c1,-3,-1
Nc1ncnc(Sc2nc3ccccc3o2)c1[N+](=O)[O-],75*,2
O=C1S/C(=C\c2ccccc2F)C(=O)N1CNc1cccc(F)c1,-4,0
Cc1cc2[nH]c(C(=O)Nc3c(F)cccc3F)c(CN3CCCC3)c2s1,56*,3
COCOCCn1cc(CN2CCS(=O)(=O)N(Cc3ccc(-c4ccc(C)cc4)cc3)C(C(C)C)C2=O)nn1 (configuration not stated),10,-12
COc1cccc(OCCn2cc(/C=C3\C(=O)NN(c4ccccc4)C3=O)c3ccccc32)c1,18,4
CC(=O)Nc1nc(SCc2ccc(F)cc2)[nH]c(=O)c1NC(=O)c1cccs1,-9,-10
O=[N+]([O-])c1cc2c(cc1C=Nc1ccc(O)c(-c3nc4ccccc4[nH]3)c1)OCO2,65*,4
COc1ccc(/C=C2/N=C(c3ccc(C)cc3)OC2=O)cc1OC,4,2
CCn1c(CC2CCN(C(=O)c3cc(OC)cc(OC)c3)C2)nc2cccnc21 (configuration not stated),-1,-13
Cc1oc2cc3oc(=O)c4c(c3cc2c1-c1ccccc1)CCC4,-9,14
Oc1c(Cl)cc(Cl)cc1CNc1cccc(F)c1,96*,-2
CC1=NN(C(=O)c2cccc([N+](=O)[O-])c2)C(O)(c2ccc(Cl)cc2)C1 (configuration not stated),59*,1
O=C(ON=C(c1ccc(F)cc1)c1ccc(F)cc1)c1ccc(F)cc1,.,1
COc1ccccc1OCC(=O)NC1CCS(=O)(=O)C1 (configuration not stated),2,-5
COc1cccc(NC(=O)Nc2ccc3nsnc3c2)c1,-4,1
O=C(c1nccc2ccccc12)N1CCc2nc3cc(-c4ccccc4)[nH]n3c(=O)c2C1,56*,0
CCCCN1COc2ccc3c4c(oc3c2C1)C(=O)c1ccccc1C4=O,70*,11
CCc1cc2c3c(c1)C(C)=CC(C)(C)N3C(=O)C2=O,72*,6
CCc1ccccc1NC(=O)Cn1ccc2c(=O)[nH]ccc21,23,30
COc1cc(/C=C2/SC(=Nc3ccccc3)NC2=O)ccc1OCC#N,54*,-16
SMILES,mHTT CaM bind,Pf apPOL block
O=C1c2ccccc2NC(c2cccc(O)c2)N1O (configuration not stated),20,-7
O=S(=O)(Nc1nc2n(n1)C(c1ccccc1)C=C(c1ccc(Cl)cc1)N2)c1ccccc1 (configuration not stated),5,-3
COc1ccccc1NC(=O)C1CC(=O)N(CCc2c[nH]c3ccc(Cl)cc23)C1 (configuration not stated),41,0
COc1cccc(C(=O)CSc2ccc(-n3ccnc3)nn2)c1,4,1
Oc1ccc(Cl)cc1C1=NNC(c2ccccc2F)C1 (configuration not stated),54*,-6
CCOc1ccccc1C1N(c2ccc(F)cc2)C(=O)C2CCCN21 (configuration not stated),1,-1
CC1C[N+](C)(CC(O)COc2ccc(C34CC5CC(CC(C5)C3)C4)cc2)CC(C)O1 (configuration not stated),51*,-2
O=C(CN1C(=O)C(c2ccc(F)cc2)=NC12CCCC2)Nc1ccc(F)c(Cl)c1,100*,-5
C/C=C/Cn1c(SCC(C)C)nc2c1c(=O)[nH]c(=O)n2C,1,3
CC(C)(C)c1ccc(C(=O)Nc2ccccc2Br)cc1,-119,1
CS(=O)(=O)N1CCC(C(=O)NCCCN2CCN(c3ccccc3)CC2)CC1,-13,-10
Cc1ccc(-n2nc3c(c2NC(=O)c2cc4ccccc4oc2=O)CS(=O)C3)cc1 (configuration not stated),6,-15
CCOCCCNC(=O)c1cnn2c(C)c(Cc3ccc(Cl)cc3)c(C)nc12,65*,-18
CC(=O)Nc1ccc(-c2noc(C3CCN(C(=O)c4cccc(Cl)c4)CC3)n2)cc1,48,-2
O=C(Nc1ccc2c(c1)OCO2)c1cnn2c1NC(c1cccs1)CC2C(F)(F)F (configuration not stated),7,76*
COc1ccc(C(=O)N2CCCC(c3ccnc(Nc4cccc(F)c4)n3)C2)c(OC)c1 (configuration not stated),-8,-5
Cc1cccc2sc(NC(=O)CCS(=O)(=O)c3ccc(Br)s3)nc12,5,-2
